Laboratory results as given in PubChem BioAssay.
Some of the results follow. Activity calls are given as the source filed them.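 The calls were made as follows, unless noted: active = over 150 percent of DMSO response; inconclusive = yeast strain measured with under 70 events; inactive = the rest.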

Key:
[1] = LAP4-GFP expression modulators in yeast, confirmation, cell-based, second cherry pick, flow cytometry (AID 2621;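 active = GFP signal as percent of the solvent control above about 150%, meaning raised reporter expression, limit read from the data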;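 also: ratio of well median GFP fluorescence to plate DMSO mean so 100% = DMSO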); conditions: S. cerevisiae LAP4-GFP strain, 3 h, at 10 µM, stronger effect = higher value
[2] = modulators of MEP2-GFP levels in yeast, confirmation, S. cerevisiae, flow cytometry GFP, second cherry picks (AID 2622;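 active = GFP signal above 150% of the solvent control wells, that is a rise of more than half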;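 also: median channel GFP fluorescence of all gated yeast cells per well; ratio of median GFP to plate DMSO average so 100% = DMSO level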); conditions: S. cerevisiae MEP2-GFP strain, 3 h, at 10 µM, stronger effect = higher value
[3] = RPL19A-GFP modulators in TOR pathway yeast, confirmation, cell-based, S. cerevisiae, flow cytometry, second cherry pick (AID 2623;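 active = under 65% GFP response relative to DMSO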;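 also: median GFP channel fluorescence per well over the all cells gate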); conditions: S. cerevisiae RPL19A-GFP strain, 3 h, at 10 µM, stronger effect = lower value, 100% means same as DMSO wells
[4] = modulators of CIT2-GFP expression in yeast, confirmation, flow cytometry, second cherry pick, single plex (AID 2624;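 active = GFP response vs DMSO above about 150%, limit read from the data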;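 also: median green fluorescence per well over all gated yeast cells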); conditions: S. cerevisiae CIT2-GFP strain, 3 h, at 10 µM, stronger effect = higher value, DMSO control wells read 100%
[5] = AGP1-GFP expression modulators, hit retest, confirmation, cell-based, flow cytometry, S. cerevisiae, cherry pick set 2 (AID 2643);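 also: median GFP channel fluorescence over all cells without mother daughter split; sample median GFP divided by mean DMSO control so 100% equals DMSO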; conditions: S. cerevisiae AGP1-GFP strain, 3 h, at 10 µM, stronger effect = higher value
[6] = inhibitors of CD8+ T cell-vesicle binding, pilot screen, LFA-1/ICAM-1 modulator project, MLPCN validation set, flow cytometry (AID 2523;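 active = response below a set limit, under 55% cells CD8-positive and vesicle-bound, and CD8 cells' 90th-percentile brightness under 279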;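 as to vesicle binding response: mean PE anti-B7-1 fluorescence of CD8+ cells relative to row control; 100% = QL9-loaded vesicles with DMSO vehicle in the same plate row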); conditions: 2C mouse CD8+ T cells, at 7 µM, stronger effect = lower value; double positive events: measured here: CD8+/vesicle+ event percentage
[7] = target: Integrin beta-1 (Homo sapiens) + Integrin alpha-4 (Homo sapiens) (UniProt P13612+P05556); assay: inhibition of HUTS-21 binding to VLA-4, pilot screen, VLA-4 allosteric modulator project, U937 cells, HUTS-21 mAb, flow cytometry, validation set (AID 2674;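 active = inhibition above 50%, about 3 SD of the validation set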;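 also: antibody binding induced by the VLA-4 ligand LDV present at three times its Kd; 0% = LDV ligand with antibody and no compound and 100% = antibody without LDV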); conditions: HUTS-21 LIBS mAb binding, at 6.7 µM, stronger effect = higher value, binding induced by LDV ligand
[8] = superoxide lowering in aged yeast cells, pilot screen, validation compound set (AID 2706;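 active = superoxide response below 65% of plate, a cut near 3 SD across the whole screen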;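 also: yeast exposed to compound for one week at 30 degrees C before staining; 100% = mean of all compound wells on the same plate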); conditions: S. cerevisiae aging, superoxide DHE fluorescence; at 10 µM, stronger effect = lower value
[9] = target: Beta-adrenergic receptor kinase 1 (Homo sapiens) (UniProt P25098); assay: GRK2 binders displacing RNA aptamer, biochemical, validation, human GRK2, bead flow cytometry (AID 488806;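 active = aptamer binding inhibition above 30%, about 3 SD of noise from non-fluorescent compounds; inactive = inhibition at or below 30%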); conditions: bead-bound GRK2, FAM-aptamer displacement, at 10 µM, stronger effect = higher value
[10] = target: Beta-2 adrenergic receptor (Homo sapiens) (UniProt P07550); assay: beta2AR agonists driving receptor internalization, pilot screen, cell-based, FAP fluorogen, flow cytometry, validation set (AID 504459;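 active = percent response above 42, roughly 3 SD of non-fluorescent test compounds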;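 also: agonist-driven loss of surface beta2AR via internalization measured by FAP dye flow cytometry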); conditions: Am2.2-beta2AR cells, FAP surface receptor flow cytometry; at 10 µM; stronger effect = higher value
[11] = target: AP-2 complex subunit beta (Homo sapiens) (UniProt P63010); assay: inhibitors of arrestin peptide binding to AP2, pilot screen, biochemical, validation set, GST-AP2 beads, flow cytometry (AID 504541;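 active = inhibition above 54%, about 3 SD of non-fluorescent compounds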;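 also: AP2 carries R879A mutation and is captured from E. coli lysate; bead-bound FITC arrestin peptide fluorescence measuring arrestin peptide binding to AP2; 0% = DMSO wells and 100% = excess unlabeled arrestin peptide control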); conditions: FITC arrestin peptide, at 10 µM, stronger effect = higher value, AP2 beta2 appendage fragment, R879A mutant
[12] = yeast V-ATPase proton transport modulators, S. cerevisiae, pHLuorin, HTS validation (AID 504600; in the data active = response above about 15%;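 also: plate controls were DMSO for no effect and reference compound for full effect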); conditions: S. cerevisiae pHLuorin cytosolic pH, at 10 µM, stronger effect = higher value
[13] = system: anti-desmoglein-3 scFv antibody binding to human DSG3; assay: inhibitors of anti-DSG3 scFv binding to DSG3, pilot screen, biochemical, validation compound set, bead-based, flow cytometry (AID 588368;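 active = binding below the plate cutoff, the plate median minus 3 SD, with a reading above zero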;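 also: signal is the median channel fluorescence of bead-bound GFP antibody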); conditions: Protein G beads, DSG3-Fc, scFv-GFP binding, at 10 µM, stronger effect = lower value
[14] = inhibitors of fungal efflux pumps CDR1, CDR2, MDR1, pilot screen, validation compound set, multiplex, phenotypic (AID 588506;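 active = efflux inhibition above 0.42, the validation set average plus 4 SD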;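 also: Nile Red retained in cells so higher fluorescence means more efflux inhibition; 0 = negative control wells and 1 = enniatin B 25 µM full block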); conditions: S. cerevisiae pump-expressing triplex, Nile Red efflux flow cytometry; at 10 µM; stronger effect = higher value; the pumps come from Candida albicans
[15] = target: ATP-binding cassette sub-family B member 6 (Homo sapiens) (UniProt Q9NP58); assay: ABCB6 transporter inhibitors, pilot screen, K562-ABCB6 cells, flow cytometry, validation set (AID 588550;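 active = inhibition above the screen-wide mean plus 3 SD, about 51%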;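 also: 0% = DMSO wells and 100% = benzethonium chloride 70 µM positive control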); conditions: K562-ABCB6 porphyrin accumulation, 1 h, at 10 µM, stronger effect = higher value
[16] = promoters of myeloid differentiation in arrested cells, primary screen, cell-based, GFP/MAC1 double positive, flow cytometry, validation set (AID 588685;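 active = differentiation response of at least 50%, scaled between solvent and reference control, from cells with both markers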;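 also: compound exposure lasts four days before antibody staining and flow analysis; 0% = DMSO wells and 100% = 5 µM fulvestrant positive control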); conditions: ER-HoxA9 marrow cells, stronger effect = higher value, normalized: vehicle 0, fulvestrant 100
[17] = compound autofluorescence in yeast s288c, dose response, artefact control for yeast TOR pathway GFP screen, s288c strain (AID 2757;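 active = fluorescence span over the dose series, or activity score, above about 33, limit read from the data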;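 also: thousands of bead-calibrated equivalent soluble fluorophore molecules from median cell fluorescence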); conditions: S. cerevisiae s288c, 520 nm autofluorescence, flow cytometry, 3 h; at 33 µM; stronger effect = higher value; zero means same as solvent-only cells

Integrin beta-1 (Homo sapiens) + Integrin alpha-4 (Homo sapiens), sequence (P05556 whole entry, looked up): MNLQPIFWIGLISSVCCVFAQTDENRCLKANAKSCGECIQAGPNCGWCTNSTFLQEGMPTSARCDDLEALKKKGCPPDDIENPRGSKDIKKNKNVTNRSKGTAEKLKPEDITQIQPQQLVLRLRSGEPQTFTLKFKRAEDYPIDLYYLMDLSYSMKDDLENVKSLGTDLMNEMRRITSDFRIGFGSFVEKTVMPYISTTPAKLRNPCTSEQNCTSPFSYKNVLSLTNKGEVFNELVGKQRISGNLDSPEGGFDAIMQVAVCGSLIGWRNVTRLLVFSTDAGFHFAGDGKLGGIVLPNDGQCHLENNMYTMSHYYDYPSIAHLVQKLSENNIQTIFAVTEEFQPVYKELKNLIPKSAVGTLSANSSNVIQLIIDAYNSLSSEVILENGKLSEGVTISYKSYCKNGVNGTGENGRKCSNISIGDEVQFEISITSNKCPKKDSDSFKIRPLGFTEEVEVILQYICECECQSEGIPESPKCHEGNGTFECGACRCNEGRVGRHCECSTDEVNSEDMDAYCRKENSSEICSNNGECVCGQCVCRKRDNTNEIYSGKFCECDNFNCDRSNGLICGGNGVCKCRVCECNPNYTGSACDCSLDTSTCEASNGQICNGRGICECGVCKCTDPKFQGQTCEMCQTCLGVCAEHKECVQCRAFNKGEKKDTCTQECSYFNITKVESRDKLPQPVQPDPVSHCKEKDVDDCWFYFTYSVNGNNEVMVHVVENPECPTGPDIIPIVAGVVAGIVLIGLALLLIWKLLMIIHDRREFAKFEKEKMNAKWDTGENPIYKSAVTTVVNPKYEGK
Integrin beta-1 (Homo sapiens) + Integrin alpha-4 (Homo sapiens), sequence (P13612 whole entry, looked up): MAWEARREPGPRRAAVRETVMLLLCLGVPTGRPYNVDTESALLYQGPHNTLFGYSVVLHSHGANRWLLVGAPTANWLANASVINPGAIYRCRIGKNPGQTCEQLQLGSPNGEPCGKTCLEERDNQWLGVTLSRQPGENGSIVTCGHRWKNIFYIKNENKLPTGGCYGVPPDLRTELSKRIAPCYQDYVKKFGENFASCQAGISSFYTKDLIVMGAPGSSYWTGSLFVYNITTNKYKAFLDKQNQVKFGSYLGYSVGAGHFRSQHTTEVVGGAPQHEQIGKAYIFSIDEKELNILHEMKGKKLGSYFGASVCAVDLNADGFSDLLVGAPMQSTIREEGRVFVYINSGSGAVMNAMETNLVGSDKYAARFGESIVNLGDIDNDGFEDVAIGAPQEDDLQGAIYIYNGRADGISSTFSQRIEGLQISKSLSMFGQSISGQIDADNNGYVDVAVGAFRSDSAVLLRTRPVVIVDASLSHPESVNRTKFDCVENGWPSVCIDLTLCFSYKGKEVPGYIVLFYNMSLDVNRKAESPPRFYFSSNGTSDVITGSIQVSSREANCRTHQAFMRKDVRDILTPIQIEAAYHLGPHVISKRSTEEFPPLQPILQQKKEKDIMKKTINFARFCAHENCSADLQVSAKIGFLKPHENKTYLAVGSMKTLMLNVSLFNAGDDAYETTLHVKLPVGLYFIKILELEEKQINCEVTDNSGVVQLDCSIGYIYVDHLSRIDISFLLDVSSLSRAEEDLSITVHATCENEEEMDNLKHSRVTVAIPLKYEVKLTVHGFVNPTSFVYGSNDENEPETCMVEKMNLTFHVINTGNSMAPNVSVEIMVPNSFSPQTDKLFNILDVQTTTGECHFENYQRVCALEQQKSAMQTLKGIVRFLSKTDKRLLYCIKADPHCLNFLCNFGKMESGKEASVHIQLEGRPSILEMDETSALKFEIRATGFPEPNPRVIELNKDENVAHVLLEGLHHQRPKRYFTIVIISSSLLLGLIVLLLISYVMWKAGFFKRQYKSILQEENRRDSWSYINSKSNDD
Beta-2 adrenergic receptor (Homo sapiens), sequence (P07550 whole entry, looked up): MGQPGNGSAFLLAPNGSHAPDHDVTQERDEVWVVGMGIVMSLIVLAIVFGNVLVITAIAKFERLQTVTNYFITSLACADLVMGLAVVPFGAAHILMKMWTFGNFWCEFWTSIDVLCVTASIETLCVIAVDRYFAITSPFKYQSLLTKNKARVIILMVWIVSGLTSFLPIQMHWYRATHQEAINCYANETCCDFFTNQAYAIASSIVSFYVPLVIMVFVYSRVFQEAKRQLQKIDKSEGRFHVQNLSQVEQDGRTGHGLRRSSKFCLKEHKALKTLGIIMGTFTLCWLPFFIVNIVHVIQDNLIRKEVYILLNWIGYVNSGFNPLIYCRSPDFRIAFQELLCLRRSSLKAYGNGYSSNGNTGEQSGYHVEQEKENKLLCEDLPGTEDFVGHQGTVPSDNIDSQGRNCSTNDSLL
Beta-adrenergic receptor kinase 1 (Homo sapiens), sequence (P25098 whole entry, looked up): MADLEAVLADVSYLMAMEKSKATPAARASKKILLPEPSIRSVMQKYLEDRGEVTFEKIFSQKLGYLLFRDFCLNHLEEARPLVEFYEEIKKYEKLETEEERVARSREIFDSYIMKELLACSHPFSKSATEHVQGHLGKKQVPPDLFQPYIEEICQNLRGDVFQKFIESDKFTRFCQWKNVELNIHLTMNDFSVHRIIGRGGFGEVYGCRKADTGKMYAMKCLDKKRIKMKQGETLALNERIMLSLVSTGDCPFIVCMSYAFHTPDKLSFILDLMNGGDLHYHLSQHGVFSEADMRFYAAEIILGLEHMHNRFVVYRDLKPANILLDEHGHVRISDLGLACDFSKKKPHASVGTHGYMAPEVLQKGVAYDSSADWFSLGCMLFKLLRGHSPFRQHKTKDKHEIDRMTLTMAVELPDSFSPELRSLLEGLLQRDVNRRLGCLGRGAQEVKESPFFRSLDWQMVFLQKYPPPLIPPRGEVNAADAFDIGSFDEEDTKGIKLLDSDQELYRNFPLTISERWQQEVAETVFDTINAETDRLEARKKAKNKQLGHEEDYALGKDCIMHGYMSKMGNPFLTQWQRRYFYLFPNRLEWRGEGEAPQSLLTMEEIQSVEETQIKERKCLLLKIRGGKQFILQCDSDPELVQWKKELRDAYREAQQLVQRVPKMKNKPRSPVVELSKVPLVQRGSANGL
ATP-binding cassette sub-family B member 6 (Homo sapiens), sequence (Q9NP58 whole entry, looked up): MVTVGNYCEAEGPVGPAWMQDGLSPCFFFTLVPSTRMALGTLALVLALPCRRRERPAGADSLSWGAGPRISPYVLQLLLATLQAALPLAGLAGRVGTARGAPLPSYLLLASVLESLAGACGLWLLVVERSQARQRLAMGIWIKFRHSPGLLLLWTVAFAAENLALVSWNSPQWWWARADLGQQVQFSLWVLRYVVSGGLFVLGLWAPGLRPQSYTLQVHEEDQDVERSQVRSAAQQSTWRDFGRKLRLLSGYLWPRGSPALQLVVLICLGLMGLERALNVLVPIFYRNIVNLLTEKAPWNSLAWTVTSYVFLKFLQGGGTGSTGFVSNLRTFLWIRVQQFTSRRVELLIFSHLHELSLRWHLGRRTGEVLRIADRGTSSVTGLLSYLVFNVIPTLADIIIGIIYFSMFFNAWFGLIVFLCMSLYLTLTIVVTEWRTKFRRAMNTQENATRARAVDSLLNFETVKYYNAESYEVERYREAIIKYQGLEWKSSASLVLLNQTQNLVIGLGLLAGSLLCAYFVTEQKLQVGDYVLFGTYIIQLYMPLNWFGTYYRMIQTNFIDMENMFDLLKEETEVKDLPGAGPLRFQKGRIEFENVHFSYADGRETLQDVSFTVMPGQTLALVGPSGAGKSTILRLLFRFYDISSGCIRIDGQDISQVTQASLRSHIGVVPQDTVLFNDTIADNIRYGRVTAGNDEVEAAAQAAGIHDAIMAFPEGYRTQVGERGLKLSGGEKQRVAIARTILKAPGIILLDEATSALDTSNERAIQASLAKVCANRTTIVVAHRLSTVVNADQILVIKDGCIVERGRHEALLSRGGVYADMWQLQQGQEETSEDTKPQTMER
AP-2 complex subunit beta (Homo sapiens), sequence (P63010 whole entry, looked up, the tested form may be a part, one chain of several): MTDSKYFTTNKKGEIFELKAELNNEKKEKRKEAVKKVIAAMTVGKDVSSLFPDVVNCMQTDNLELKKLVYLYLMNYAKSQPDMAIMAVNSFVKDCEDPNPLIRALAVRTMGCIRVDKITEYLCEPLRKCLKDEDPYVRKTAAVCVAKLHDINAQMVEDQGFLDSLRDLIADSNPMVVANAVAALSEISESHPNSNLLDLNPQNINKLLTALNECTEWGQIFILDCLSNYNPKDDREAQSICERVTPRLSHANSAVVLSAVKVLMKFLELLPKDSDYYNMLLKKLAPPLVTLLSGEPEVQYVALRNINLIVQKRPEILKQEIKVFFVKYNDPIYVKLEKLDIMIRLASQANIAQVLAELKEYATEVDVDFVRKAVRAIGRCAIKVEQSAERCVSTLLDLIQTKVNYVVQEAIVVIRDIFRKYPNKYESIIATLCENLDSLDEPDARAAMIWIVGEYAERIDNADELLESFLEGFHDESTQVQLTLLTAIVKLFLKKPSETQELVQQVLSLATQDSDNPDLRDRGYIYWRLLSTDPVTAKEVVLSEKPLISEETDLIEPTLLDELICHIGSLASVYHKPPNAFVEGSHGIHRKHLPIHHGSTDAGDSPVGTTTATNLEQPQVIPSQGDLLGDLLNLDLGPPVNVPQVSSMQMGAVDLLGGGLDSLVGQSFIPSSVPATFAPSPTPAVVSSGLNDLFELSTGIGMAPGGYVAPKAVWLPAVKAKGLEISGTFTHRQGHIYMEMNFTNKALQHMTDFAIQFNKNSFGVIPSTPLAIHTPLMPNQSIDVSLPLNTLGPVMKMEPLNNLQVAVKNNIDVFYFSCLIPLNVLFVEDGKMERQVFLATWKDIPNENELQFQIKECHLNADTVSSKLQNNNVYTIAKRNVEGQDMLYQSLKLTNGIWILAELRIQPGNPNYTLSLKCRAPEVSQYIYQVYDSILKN

CC(C)[C@@H]1COC(c2cccc(C3=N[C@H](C(C)C)CO3)c2)=N1
inactive: GFP response vs DMSO [1] 99% | GFP response vs DMSO [2] 98.2% | GFP response vs DMSO [3] 101% | GFP response vs DMSO [4] 97.2% | percent response vs DMSO [5] 95.8%

COc1ccc(S(=O)(=O)N2CCN(C(=O)COc3ccc4c(C)cc(=O)oc4c3)CC2)cc1
90%: double positive events [6]
inactive: inhibition [7] 3.67% | superoxide response (% of plate) [8] 96.9% | aptamer binding inhibition [9] -1% | response [10] 11.5% | inhibition [11] -2.78% | response [12] 0.22% | binding (% of control) [13] 103% | efflux inhibition (fraction of control) [14] 0.3 | inhibition [15] -3% | differentiation response [16] 4%

COc1ccc(C)cc1NC(=O)CSc1nc(SC)ns1
inactive: GFP response vs DMSO [1] 97.2% | GFP response vs DMSO [2] 97.8% | GFP response vs DMSO [3] 100% | GFP response vs DMSO [4] 102% | percent response vs DMSO [5] 100%

CCOc1ccccc1C(=O)NCCC(=O)O
60.3%: double positive events [6]
active: efflux inhibition (fraction of control) [14] 0.92
inactive: vesicle binding response [6] 64.9% | inhibition [7] -17.1% | aptamer binding inhibition [9] 1% | response [10] 12.6% | inhibition [11] 19.4% | response [12] 1.48% | binding (% of control) [13] 105% | inhibition [15] 13% | differentiation response [16] 16.9%

CC(Oc1ccc2ccccc2c1)C(=O)NNC(=S)NC(=O)c1ccco1 (stereo unspecified)
active: GFP response vs DMSO [1] 312% | GFP response vs DMSO [2] 175% | GFP response vs DMSO [4] 187%
inactive: GFP response vs DMSO [3] 101% | percent response vs DMSO [5] 112% | fluorescence change (kMESF span) [17] 2.02

CS(=O)(=O)Oc1ccc2c(c1)O/C(=C\C=C\c1ccccc1)C2=O
64.8%: double positive events [6]
inactive: vesicle binding response [6] 247% | inhibition [7] -40.9% | aptamer binding inhibition [9] 4% | response [10] 26.6% | inhibition [11] 27.4% | response [12] -12.2% | binding (% of control) [13] 88.2% | efflux inhibition (fraction of control) [14] -0.14 | inhibition [15] -22% | differentiation response [16] 30.5%

COc1ccc2nc(N3CCN(C(=O)c4ccc([N+](=O)[O-])o4)CC3)sc2c1
active: GFP response vs DMSO [1] 252% | GFP response vs DMSO [2] 255% | GFP response vs DMSO [4] 243%
inactive: GFP response vs DMSO [3] 87% | percent response vs DMSO [5] 87.3%

CCCn1nc(C(=O)NNC(=O)CCOc2ccccc2OCC)c2ccccc2c1=O
inactive: GFP response vs DMSO [1] 102% | GFP response vs DMSO [2] 97.8% | GFP response vs DMSO [3] 102% | GFP response vs DMSO [4] 121% | percent response vs DMSO [5] 99%

CCn1c(=N)c(C(=O)NC)cc2c(=O)n3cccc(C)c3nc21
inactive: vesicle binding response [6] 26.6% | inhibition [7] -8.75% | aptamer binding inhibition [9] 2% | response [10] -15.1% | response [12] -34.5% | binding (% of control) [13] 108% | inhibition [15] 5% | differentiation response [16] 24.7%
active: efflux inhibition (fraction of control) [14] 1.08
55.2%: double positive events [6]

O=C(NCCN1CCOCC1)c1ccc(Cl)cc1
active: efflux inhibition (fraction of control) [14] 1.05
inactive: vesicle binding response [6] 168% | inhibition [7] -16% | aptamer binding inhibition [9] -1% | response [10] 15.8% | inhibition [11] 23.5% | response [12] -22.3% | binding (% of control) [13] 105% | inhibition [15] 14% | differentiation response [16] 15.9%
64.3%: double positive events [6]

CCOC(=O)c1cnc(SCC(=O)NCc2ccco2)nc1N
inactive: GFP response vs DMSO [1] 99.2% | GFP response vs DMSO [2] 97.8% | GFP response vs DMSO [3] 96.8% | GFP response vs DMSO [4] 111% | percent response vs DMSO [5] 95.9%

CCc1nnc(SCc2cccc(F)c2)nc1CC
inactive: GFP response vs DMSO [1] 104% | GFP response vs DMSO [2] 96.1% | GFP response vs DMSO [3] 95.5% | GFP response vs DMSO [4] 89% | percent response vs DMSO [5] 97.8%

O=C(Nc1nnc(-c2ccc(Cl)cc2)o1)c1ccccc1Br
inactive: GFP response vs DMSO [2] 120% | GFP response vs DMSO [3] 99.6% | GFP response vs DMSO [4] 133% | percent response vs DMSO [5] 95.3% | fluorescence change (kMESF span) [17] 0.5
active: GFP response vs DMSO [1] 174%
